# How the values were obtained:
# Assay in all cases: DAPPL (digital affinity profiling via proximity ligation, sequencing); 10 mM Tris-HCl pH 7.5, 50 mM NaCl, 1 mM DTT, 4% glycerol, room temperature, 30 min; GST-TFs on glutathione beads, 16-mer random dsDNA library, 0.1% formaldehyde crosslink after washing; high values mean tight binding
# Conditions in all cases: protein: recombinant; tags: N-terminal GST; dsDNA, one strand shown
# FLI1 = target: T1, FLI1 (Homo sapiens, UniProt Q01543 1-452)
# T1 sequence: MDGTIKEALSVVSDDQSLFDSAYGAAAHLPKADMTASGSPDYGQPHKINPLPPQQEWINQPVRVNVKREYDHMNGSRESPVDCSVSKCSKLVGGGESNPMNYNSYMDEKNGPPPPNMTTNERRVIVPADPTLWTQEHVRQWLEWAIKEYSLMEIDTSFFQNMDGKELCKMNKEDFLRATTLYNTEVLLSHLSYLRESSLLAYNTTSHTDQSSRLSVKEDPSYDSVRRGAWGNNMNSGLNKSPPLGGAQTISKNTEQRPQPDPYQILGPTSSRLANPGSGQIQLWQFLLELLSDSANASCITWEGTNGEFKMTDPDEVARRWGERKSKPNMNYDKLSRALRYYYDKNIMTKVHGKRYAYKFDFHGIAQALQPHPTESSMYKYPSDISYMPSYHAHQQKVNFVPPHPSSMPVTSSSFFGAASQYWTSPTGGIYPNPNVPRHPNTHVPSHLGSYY
# Summary of the method: (§1)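 Beads coated with glutathione captured GST-fused human transcription factors that had been expressed in yeast, and the factors were then given DNA barcodes and pooled with a tag-only sample. The pools were incubated with 200 nmole of a random double-stranded 16-mer DNA library in Tris/NaCl/DTT/glycerol buffer for 30 min at room temperature, washed, crosslinked with 0.1% formaldehyde and proximity-ligated with BsaI/T4 ligase at 37 °C for 1 h. PCR amplification and Illumina NextSeq500 sequencing came last. Binding signal is each hexamer's read frequency for a factor divided by its frequency for the tag-only sample.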
# ELK1 = target: T2, ELK1 (Homo sapiens, UniProt P19419 1-428)
# T2 sequence: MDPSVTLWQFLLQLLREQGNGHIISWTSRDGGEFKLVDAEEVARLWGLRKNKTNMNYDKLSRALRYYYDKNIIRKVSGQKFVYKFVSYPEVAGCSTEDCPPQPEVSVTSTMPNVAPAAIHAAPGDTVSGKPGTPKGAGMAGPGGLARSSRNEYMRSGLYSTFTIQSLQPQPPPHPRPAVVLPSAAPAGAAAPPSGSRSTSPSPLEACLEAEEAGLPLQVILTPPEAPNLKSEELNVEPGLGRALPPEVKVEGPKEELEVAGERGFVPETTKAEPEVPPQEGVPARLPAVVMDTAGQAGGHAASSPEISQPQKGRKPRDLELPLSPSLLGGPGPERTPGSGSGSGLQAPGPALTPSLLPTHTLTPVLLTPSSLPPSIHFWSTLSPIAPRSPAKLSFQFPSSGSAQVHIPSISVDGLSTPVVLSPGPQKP
# Summary of the method: as §1
# GABPA = target: T3, GABPA (Homo sapiens, UniProt Q06546 1-454)
# T3 sequence: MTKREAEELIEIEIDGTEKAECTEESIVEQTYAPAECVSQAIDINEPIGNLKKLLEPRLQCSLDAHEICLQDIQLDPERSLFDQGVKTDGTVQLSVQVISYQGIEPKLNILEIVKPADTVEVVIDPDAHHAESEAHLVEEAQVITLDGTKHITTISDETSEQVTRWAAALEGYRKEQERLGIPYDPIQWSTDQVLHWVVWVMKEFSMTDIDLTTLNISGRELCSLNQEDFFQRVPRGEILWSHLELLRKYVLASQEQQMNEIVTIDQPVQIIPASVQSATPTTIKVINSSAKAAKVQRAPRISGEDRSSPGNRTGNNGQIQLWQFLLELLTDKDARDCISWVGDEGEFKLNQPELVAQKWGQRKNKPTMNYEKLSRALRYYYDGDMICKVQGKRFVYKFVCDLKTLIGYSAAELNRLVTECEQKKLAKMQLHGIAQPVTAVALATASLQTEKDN
# Summary of the method: as §1
# ERG = target: T4, ERG (Homo sapiens, UniProt P11308 1-479)
# T4 sequence: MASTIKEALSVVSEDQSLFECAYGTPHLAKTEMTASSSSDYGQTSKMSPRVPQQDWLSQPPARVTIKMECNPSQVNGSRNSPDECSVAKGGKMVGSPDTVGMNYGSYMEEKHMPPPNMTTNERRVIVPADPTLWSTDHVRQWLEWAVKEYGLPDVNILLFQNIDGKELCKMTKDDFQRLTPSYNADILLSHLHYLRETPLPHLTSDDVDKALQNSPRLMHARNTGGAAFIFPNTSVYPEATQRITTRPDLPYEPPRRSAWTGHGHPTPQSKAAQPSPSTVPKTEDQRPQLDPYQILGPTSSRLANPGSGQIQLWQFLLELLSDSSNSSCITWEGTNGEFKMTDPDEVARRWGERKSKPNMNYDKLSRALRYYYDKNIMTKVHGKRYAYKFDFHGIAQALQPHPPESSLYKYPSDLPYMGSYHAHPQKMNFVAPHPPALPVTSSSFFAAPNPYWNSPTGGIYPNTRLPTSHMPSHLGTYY
# Summary of the method: as §1
# ELF1 = ELF1 (Homo sapiens, UniProt P32519 1-619)
# Summary of the method: as §1
# EHF = target: T5, EHF (Homo sapiens, UniProt Q9NZC4 1-300)
# T5 sequence: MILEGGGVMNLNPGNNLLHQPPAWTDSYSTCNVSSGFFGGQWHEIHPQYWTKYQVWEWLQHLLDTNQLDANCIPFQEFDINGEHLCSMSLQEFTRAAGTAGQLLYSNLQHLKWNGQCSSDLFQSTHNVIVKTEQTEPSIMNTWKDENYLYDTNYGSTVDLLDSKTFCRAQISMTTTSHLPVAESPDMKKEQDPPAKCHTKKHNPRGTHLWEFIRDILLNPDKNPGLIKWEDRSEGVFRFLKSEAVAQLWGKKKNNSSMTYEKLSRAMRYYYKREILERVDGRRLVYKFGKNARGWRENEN
# Summary of the method: as §1
# SPI1 = SPI1 (Homo sapiens, UniProt P17947 1-270)
# Summary of the method: as §1
# SPIB = SPIB (Homo sapiens, UniProt Q01892 1-262)
# Summary of the method: as §1
# ELK3 = target: T6, ELK3 (Homo sapiens, UniProt P41970 1-407)
# T6 sequence: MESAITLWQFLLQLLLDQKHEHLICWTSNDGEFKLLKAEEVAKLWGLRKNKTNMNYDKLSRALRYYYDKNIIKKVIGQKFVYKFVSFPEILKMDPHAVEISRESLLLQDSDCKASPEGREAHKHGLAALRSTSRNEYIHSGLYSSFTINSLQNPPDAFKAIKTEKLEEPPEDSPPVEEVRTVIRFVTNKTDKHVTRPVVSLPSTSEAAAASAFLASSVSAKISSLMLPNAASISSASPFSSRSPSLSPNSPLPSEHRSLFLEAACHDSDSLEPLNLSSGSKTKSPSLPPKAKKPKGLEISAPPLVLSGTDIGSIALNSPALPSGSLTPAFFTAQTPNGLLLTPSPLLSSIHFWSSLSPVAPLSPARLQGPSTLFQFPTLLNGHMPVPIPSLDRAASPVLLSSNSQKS
# Summary of the method: as §1
# Sequence of ELF1 (P32519 whole entry): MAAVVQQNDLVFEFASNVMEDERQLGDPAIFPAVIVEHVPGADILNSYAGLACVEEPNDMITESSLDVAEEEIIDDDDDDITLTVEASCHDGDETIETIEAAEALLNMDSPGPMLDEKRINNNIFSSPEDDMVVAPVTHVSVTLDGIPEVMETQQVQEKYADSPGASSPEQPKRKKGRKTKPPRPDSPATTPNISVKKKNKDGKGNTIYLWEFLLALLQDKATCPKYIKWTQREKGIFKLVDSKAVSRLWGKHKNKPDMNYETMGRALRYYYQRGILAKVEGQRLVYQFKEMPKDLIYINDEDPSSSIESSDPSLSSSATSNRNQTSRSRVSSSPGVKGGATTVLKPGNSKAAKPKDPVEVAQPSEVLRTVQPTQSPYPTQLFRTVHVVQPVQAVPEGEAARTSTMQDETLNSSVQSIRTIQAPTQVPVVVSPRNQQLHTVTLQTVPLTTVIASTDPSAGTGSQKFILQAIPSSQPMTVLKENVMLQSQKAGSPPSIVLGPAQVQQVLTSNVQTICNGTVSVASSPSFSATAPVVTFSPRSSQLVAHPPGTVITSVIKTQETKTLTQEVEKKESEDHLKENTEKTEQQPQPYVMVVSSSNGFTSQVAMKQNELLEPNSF
# Sequence of SPIB (Q01892 whole entry): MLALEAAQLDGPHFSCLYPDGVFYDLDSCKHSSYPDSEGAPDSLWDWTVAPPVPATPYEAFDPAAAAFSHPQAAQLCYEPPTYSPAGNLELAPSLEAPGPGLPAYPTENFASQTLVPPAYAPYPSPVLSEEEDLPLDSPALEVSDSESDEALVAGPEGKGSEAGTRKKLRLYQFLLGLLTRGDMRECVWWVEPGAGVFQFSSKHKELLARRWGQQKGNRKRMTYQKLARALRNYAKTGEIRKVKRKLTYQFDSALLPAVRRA
Sequence,binding signal (FLI1),binding signal (ELK1),binding signal (GABPA),binding signal (ERG),binding signal (ELF1),binding signal (EHF),binding signal (SPI1),binding signal (SPIB),binding signal (ELK3)
TGTCAC,"1.15 fold enrichment (6-mer frequency, TF over GST control)","1.11 fold enrichment (6-mer frequency, TF over GST control)","1.22 fold enrichment (6-mer frequency, TF over GST control)","1.11 fold enrichment (6-mer frequency, TF over GST control)","1.23 fold enrichment (6-mer frequency, TF over GST control)","1.22 fold enrichment (6-mer frequency, TF over GST control)","1.21 fold enrichment (6-mer frequency, TF over GST control)","1.31 fold enrichment (6-mer frequency, TF over GST control)","1.2 fold enrichment (6-mer frequency, TF over GST control)"
CGGTCT,"1.24 fold enrichment (6-mer frequency, TF over GST control)","1.15 fold enrichment (6-mer frequency, TF over GST control)","1.1 fold enrichment (6-mer frequency, TF over GST control)","1.18 fold enrichment (6-mer frequency, TF over GST control)","1.15 fold enrichment (6-mer frequency, TF over GST control)","1.15 fold enrichment (6-mer frequency, TF over GST control)","1.13 fold enrichment (6-mer frequency, TF over GST control)","1.16 fold enrichment (6-mer frequency, TF over GST control)","1.18 fold enrichment (6-mer frequency, TF over GST control)"
CCGATC,"1.38 fold enrichment (6-mer frequency, TF over GST control)","1.25 fold enrichment (6-mer frequency, TF over GST control)","1.21 fold enrichment (6-mer frequency, TF over GST control)","1.24 fold enrichment (6-mer frequency, TF over GST control)","1.28 fold enrichment (6-mer frequency, TF over GST control)","1.24 fold enrichment (6-mer frequency, TF over GST control)","1.18 fold enrichment (6-mer frequency, TF over GST control)","1.17 fold enrichment (6-mer frequency, TF over GST control)","1.17 fold enrichment (6-mer frequency, TF over GST control)"
TGTCCA,"1.18 fold enrichment (6-mer frequency, TF over GST control)","1.18 fold enrichment (6-mer frequency, TF over GST control)","1.1 fold enrichment (6-mer frequency, TF over GST control)","1.19 fold enrichment (6-mer frequency, TF over GST control)","1.19 fold enrichment (6-mer frequency, TF over GST control)","1.16 fold enrichment (6-mer frequency, TF over GST control)","1.08 fold enrichment (6-mer frequency, TF over GST control)","1.13 fold enrichment (6-mer frequency, TF over GST control)","1.14 fold enrichment (6-mer frequency, TF over GST control)"
GTGTTC,"1.13 fold enrichment (6-mer frequency, TF over GST control)","1.25 fold enrichment (6-mer frequency, TF over GST control)","1.26 fold enrichment (6-mer frequency, TF over GST control)","1.22 fold enrichment (6-mer frequency, TF over GST control)","1.1 fold enrichment (6-mer frequency, TF over GST control)","1.15 fold enrichment (6-mer frequency, TF over GST control)","1.28 fold enrichment (6-mer frequency, TF over GST control)","1.09 fold enrichment (6-mer frequency, TF over GST control)","1.1 fold enrichment (6-mer frequency, TF over GST control)"
TGCGGA,"1.35 fold enrichment (6-mer frequency, TF over GST control)","1.27 fold enrichment (6-mer frequency, TF over GST control)","1.2 fold enrichment (6-mer frequency, TF over GST control)","1.37 fold enrichment (6-mer frequency, TF over GST control)","1.32 fold enrichment (6-mer frequency, TF over GST control)","1.37 fold enrichment (6-mer frequency, TF over GST control)","1.85 fold enrichment (6-mer frequency, TF over GST control)","1.29 fold enrichment (6-mer frequency, TF over GST control)","1.23 fold enrichment (6-mer frequency, TF over GST control)"
GGATCC,"1.15 fold enrichment (6-mer frequency, TF over GST control)","1.13 fold enrichment (6-mer frequency, TF over GST control)","1.18 fold enrichment (6-mer frequency, TF over GST control)","1.25 fold enrichment (6-mer frequency, TF over GST control)","1.18 fold enrichment (6-mer frequency, TF over GST control)","1.16 fold enrichment (6-mer frequency, TF over GST control)","1.06 fold enrichment (6-mer frequency, TF over GST control)","1.24 fold enrichment (6-mer frequency, TF over GST control)","1.07 fold enrichment (6-mer frequency, TF over GST control)"
